# Measured values from PubChem BioAssay (NCATS).
# Inconclusive results are not listed. Where a call stands in place of a potency, no number is given. Activity calls are given as the source filed them. Unless noted, calls come from the whole dose curve; as a rule, active = well fitted curve in the direction sought with a large enough effect; inconclusive = small, poorly fitted or top-dose-only effect, or another doubt; inactive = no such curve, though single readings can be large; an effect the other way counts as inactive or inconclusive.
# Tests used:
# [1] = Primary qHTS for small molecule stabilizers of the endoplasmic reticulum resident proteome: Secreted ER Calcium Modulated Protein (SERCaMP) assay (AID 1508630)
# In short: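 GLuc-SERCaMP-expressing SH-SY5Y cells, pretreated 16 h with compound, are challenged with thapsigargin to empty ER calcium stores; after 4 h, coelenterazine is added directly to the medium and luminescence is imaged.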
# [2] = biological target: Lysosomal acid glucosylceramidase (Homo sapiens) (UniProt P04062); experiment: Glucocerebrosidase-p2 (AID 348; in the data active = potency below about 10 µM; note: potency is the fitted concentration of half-maximal effect); conditions: purified GBA, blue fluorogenic substrate, 40 min
# In short: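 Compounds titrated from 0.6 nM upwards against 0.2 nM enzyme in pH 5.9 citric acid/KH2PO4, taurocholate, tween-20; blue fluorogenic substrate 80 uM, 40 min room temperature, stopped and read Ex 365/Em 440 for AC50.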
# [3] = NFAT Signaling Pathway (AID 444; active = well fitted curve in either direction with a large enough effect, not every such curve was filed as active;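 note: carbachol stimulus at about its EC50 of 1 µM final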); conditions: Jurkat NFAT-bla M1, carbachol, beta-lactamase ratio, 5 h; at 7.69 µM (top of the series) unless noted
# In short: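 Jurkat cells with NFAT-driven β-lactamase reporter and co-expressed M1 receptor, stimulated with carbachol (final 1 uM, ~EC50), compound titration, 5 h at 37 °C. CCF4 loaded 1 h at RT; 460/530 nm ratio gave %activity and AC50.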
# [4] = Stat Signaling Pathway (AID 446; active = well fitted curve in either direction with a large enough effect, not every such curve was filed as active;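 note: ME-180 cervical cancer cells given 40 pM IL-6 alongside compound; SIE-controlled beta-lactamase reporter measured as 460/530 nm FRET emission ratio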); conditions: ME-180 SIE beta-lactamase reporter, IL-6 stimulated, 5 h; at 7.69 µM (top of the series) unless noted
# In short: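 ME-180 cells carrying a SIE-driven beta-lactamase reporter are stimulated with 40 pM IL-6 for 5 h at 37C in the presence of compound. The 460/530 nm FRET substrate ratio is read after 2.5 h at RT. Data are normalised to 300 pM IL-6 and to 125 nM JAK inhibitor controls.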
# [5] = biological target: Glucocorticoid receptor (Homo sapiens) (UniProt P04150); experiment: GR-GFP Redistribution (AID 450;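 active = compounds whose dose series gives a full or clear partial fitted curve of increased nuclear translocation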; note: potency is the fitted concentration of half-maximal effect); conditions: U2OS GR-GFP nuclear translocation, laser cytometry, 2 h
# [6] = biological target: Glucocorticoid receptor (Homo sapiens) (UniProt P04150); experiment: GR-EFC Redistribution (AID 451; calls by dose curve; note: potency is the fitted concentration of half-maximal effect); conditions: CHO-K1 GR-EFC translocation, beta-gal luminescence, 2 h
# In short: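 CHO-K1 cells expressing nuclear EA and GR-ED fragments of b-gal; compounds titrated up to 46 uM final, 2 h at 37 C. GR nuclear translocation read as complemented b-gal luminescence after 1 h RT detection.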
# [7] = biological target: Mitogen-activated protein kinase 10 (Mus musculus) (UniProt Q61831); experiment: JNK3 AlphaScreen Assay (AID 530; active = well fitted curve in either direction with a large enough effect, not every such curve was filed as active;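 note: kinase came from lysate of stimulated human HepG2 cells; signal reports phosphorylation of biotinylated GST-cJun 1-79 at Ser73 with 10 µM ATP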)
# In short: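 qHTS format: compounds tested as titrations against IL-1beta/TNF-alpha-activated HepG2 lysate JNK3 with biotin-GST-cJun substrate and 10 uM ATP at room temperature. Loss of anti-phospho-cJun AlphaScreen signal indicates inhibition.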
# [8] = biological target: 3',5'-cyclic-AMP phosphodiesterase 4B (Homo sapiens) (UniProt Q07343); experiment: qHTS Assay for Inhibitors of PDE-IV (AID 607; active = well fitted activation curve with a large enough effect in the main read-out, with a control signal flat, not every such curve was filed as active)
# In short: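 HEK293 ACTOne cells with CNG channel (1000/well), endogenous PDE4; membrane potential dye, compounds up to 22.9 uM final. Fluorescence Ex 535/Em 590; RO 20-1724 (100 uM final) as reference.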
# [9] = Confirmatory qHTS for small molecule stabilizers of the endoplasmic reticulum resident proteome: Secreted ER Calcium Modulated Protein (SERCaMP) assay (AID 1508628); note: potency is the fitted concentration of half-maximal effect; nearly all actives have a fitted effect of over 40% in size
# In short: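 We seeded SH-SY5Y-GLuc-SERCaMP cells, added compounds (three concentrations in the primary run, eleven up to 76.6 uM in confirmation), incubated 16 h, depleted ER calcium with thapsigargin, and read luciferase 4 h later.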
# [10] = AP1 Signaling Pathway (AID 357; active = well fitted curve in either direction with a large enough effect, not every such curve was filed as active;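 note: ME-180 reporter cells stimulated with EGF at its EC50 level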); conditions: ME-180 AP-1-bla reporter, EGF-induced, beta-lactamase ratio, 5 h; at 7.69 µM (top of the series) unless noted
# In short: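 AP-1-bla ME-180 cells, Opti-MEM + 0.5% dialyzed FBS, plated overnight 37 °C. Cpd titration + EC50 EGF, 5 h 37 °C. CCF4 2.5 h RT; ex 405, em 460/530 ratio → %activity, AC50.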
# [11] = biological target: Cytochrome P450 1A2 (Homo sapiens) (UniProt P05177); experiment: p450-cyp1a2 (AID 410; calls by dose curve; note: potency is the fitted concentration of half-maximal effect)
# In short: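 Inhibition was calculated relative to 57 uM furafylline (full inhibition). The reaction used human CYP1A2 at 20nM with Luciferin-ME at its Km, 100uM, driven by an NADPH-regenerating system for 60 min at room temperature.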
# [12] = qHTS Assay for Lipid Storage Modulators (AID 1519; calls by dose curve); conditions: Drosophila S3 cells, BODIPY lipid droplet/cell ratio, laser cytometry, cells loaded with oleic acid; for activity change, negative = inhibition: at 57.5 µM (top of the series)
# In short: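 Cells seeded at 5,000 per well were treated with compounds over a concentration series and loaded with oleic acid (400 uM, as added). Lipid droplet fluorescence (488 nm excitation, 500-530 nm channel) was read by laser-scanning cytometry and normalized to 20 uM Triacsin C.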
# [13] = biological target: Dual specificity protein kinase CLK4 (Homo sapiens) (UniProt Q9HAZ1); experiment: qHTS Assay for Inhibitors of CDC-like Kinase 4 (Kinase-Glo Assay) (AID 1770); note: nearly all actives have a fitted effect of over 65% in size
# In short: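 25 nM Clk4 with 100 uM RS repeat peptide and 1 uM ATP (final) in Tris pH7.5, 10 mM MgCl2, 4.5 h at room temperature. Remaining ATP measured by Kinase-Glo luciferase luminescence.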
# [14] = biological target: Dual specificity protein kinase CLK4 (Homo sapiens) (UniProt Q9HAZ1); experiment: qHTS Assay for Inhibitors of CDC-like Kinase 4 (ADP-Glo Assay) (AID 1771); note: nearly all actives have a fitted effect of over 70% in size
# In short: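 Kinase reaction: Clk4 at 25 nM, RS repeat peptide substrate at 100 uM, ATP at 1 uM, 1 hr, room temperature. Product ADP detected as luciferase signal via ADP-Glo.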
# [15] = biological target: Dual specificity protein kinase CLK4 (Homo sapiens) (UniProt Q9HAZ1); experiment: qHTS Assay for Inhibitors of CDC-like Kinase 4 (ADP-FP Assay) (AID 1795);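 note: recombinant human CLK4 phosphorylating RS repeat peptide at 1 µM ATP; nearly all actives have a fitted effect of over 60% in size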
# In short: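 Recombinant Clk4 (6.25 nM) phosphorylated 100 uM RS repeat peptide with 1 uM ATP in 25 mM Tris pH 7.5, 10 mM MgCl2, 0.5 mM EGTA, 2.5 mM DTT, 0.01% Triton X-100 for 1 h. ADP was detected by Transcreener ADP2 competitive fluorescence polarization after 30 min at room temperature.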
# [16] = biological target: Ubiquitin carboxyl-terminal hydrolase 1 (Homo sapiens) (UniProt O94782); experiment: Inhibitors of USP1/UAF1: Pilot qHTS (AID 504865);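 note: rhodamine fluorescence freed from ubiquitin-rhodamine substrate followed over time; top concentration of the series differs between compounds; nearly all actives have a fitted effect of over 35% in size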
# In short: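 USP1/UAF1 complex at 1 nM preincubated 15 min at room temperature with compound, then Ub-Rho substrate added at 150 nM final. Fluorescence (480/540 nm) read kinetically in 50 mM HEPES pH 7.8, 0.5 mM EDTA, 1 mM TCEP, 0.1 mg/ml BSA, 0.01% Tween-20.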
# [17] = biological target: Cytochrome P450 3A4 (Homo sapiens) (UniProt P08684); experiment: qHTS Assay for Inhibitors and Substrates of Cytochrome P450 3A4 (AID 884); note: potency is the fitted concentration of half-maximal effect; nearly all actives have a fitted effect of over 50% in size
# In short: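 20 nM human CYP3A4 with 25 uM Luciferin-PPXE (at KM) in 200 mM KPO4, preincubated 10 min with compound; NADPH regeneration started a 60 min RT reaction. Luciferin detected by luminescence, normalized to 57 uM ketoconazole as full inhibition.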
# [18] = biological target: Cytochrome P450 3A4 (Homo sapiens) (UniProt P08684); experiment: qHTS Assay for Activators of Cytochrome P450 3A4 (AID 885); note: nearly all actives have a fitted effect of over 65% in size
# In short: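 Human CYP3A4 (20 nM) with Luciferin-PPXE at 25 uM (its KM) in 200 mM KPO4; 10 min compound preincubation, then NADPH regeneration and 60 min reaction at RT. Luciferin read by luminescence; normalized to 57 uM ketoconazole full inhibition.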
# [19] = qHTS Assay for Identification of Small Molecule Agonists for Hypoxia Response Element Signaling Pathway (AID 914; active = well fitted activation curve with a large enough effect in the signal ratio, with a control signal flat, not every such curve was filed as active; the % refers to the signal ratio); conditions: ME-180 (cervical carcinoma) HRE-bla reporter, beta-lactamase ratio, CoCl2, 17 h; activation: stronger effect = higher value
# In short: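 Read-out: CCF4 FRET ratio of 460nm to 530nm emission (excitation 405nm) after 2.5 hours at room temperature, taken from HRE-bla ME-180 cells that had been exposed to compound and EC50 CoCl2 for 17 hours.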
# [20] = biological target: Rap guanine nucleotide exchange factor 3 (Homo sapiens) (UniProt O95398); experiment: Confirmatory qHTS for antagonist of cAMP-regulated guanine nucleotide exchange factor 3 (EPAC1) (AID 1645880); note: nearly all actives have a fitted effect of over 55% in size
# In short: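 Nucleotide exchange uses 100 nM EPAC1, 250 nM RAP1B-BODIPY-GDP and 50 uM GDP, with compounds in a concentration-titration series. After 5 min at room temperature, fluorescence (480 nm ex/540 nm em) is read every 5 min for 30 min. Data are normalized to control ATA and DMSO.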
# [21] = biological target: Rap guanine nucleotide exchange factor 3 (Homo sapiens) (UniProt O95398); experiment: Confirmatory qHTS for agonist of cAMP-regulated guanine nucleotide exchange factor 3 (EPAC1) (AID 1645881);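 note: EPAC1 catalysed release of BODIPY-GDP from Rap1B seen as fluorescence loss; nearly all actives have a fitted effect of over 75% in size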
# [22] = biological target: Rap guanine nucleotide exchange factor 4 (Homo sapiens) (UniProt Q8WZA2); experiment: Confirmatory qHTS for agonist of cAMP-regulated guanine nucleotide exchange factor 4 (EPAC2) (AID 1645884);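 note: nucleotide exchange releases bodipy-GDP from Rap1 and this lowers its fluorescence; nearly all actives have a fitted effect of over 65% in size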
# [23] = measured here: cell count channel max response
# [24] = measured here: lipid channel max response
# Sequence of Dual specificity protein kinase CLK4 (Homo sapiens) (Q9HAZ1 whole entry, looked up): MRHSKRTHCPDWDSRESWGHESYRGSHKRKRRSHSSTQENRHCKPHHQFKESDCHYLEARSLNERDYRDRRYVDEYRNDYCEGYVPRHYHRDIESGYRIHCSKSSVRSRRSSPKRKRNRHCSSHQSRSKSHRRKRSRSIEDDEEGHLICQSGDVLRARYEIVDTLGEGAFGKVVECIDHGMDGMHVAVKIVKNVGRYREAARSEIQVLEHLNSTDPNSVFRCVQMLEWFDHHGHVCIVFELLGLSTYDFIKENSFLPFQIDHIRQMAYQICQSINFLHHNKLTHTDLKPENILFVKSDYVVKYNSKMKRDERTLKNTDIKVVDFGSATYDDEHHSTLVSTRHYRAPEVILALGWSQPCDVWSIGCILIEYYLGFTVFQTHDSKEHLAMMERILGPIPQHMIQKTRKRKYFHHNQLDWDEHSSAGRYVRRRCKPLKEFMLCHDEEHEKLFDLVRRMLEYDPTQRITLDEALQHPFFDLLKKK
# Sequence of Rap guanine nucleotide exchange factor 3 (Homo sapiens) (O95398 whole entry, looked up): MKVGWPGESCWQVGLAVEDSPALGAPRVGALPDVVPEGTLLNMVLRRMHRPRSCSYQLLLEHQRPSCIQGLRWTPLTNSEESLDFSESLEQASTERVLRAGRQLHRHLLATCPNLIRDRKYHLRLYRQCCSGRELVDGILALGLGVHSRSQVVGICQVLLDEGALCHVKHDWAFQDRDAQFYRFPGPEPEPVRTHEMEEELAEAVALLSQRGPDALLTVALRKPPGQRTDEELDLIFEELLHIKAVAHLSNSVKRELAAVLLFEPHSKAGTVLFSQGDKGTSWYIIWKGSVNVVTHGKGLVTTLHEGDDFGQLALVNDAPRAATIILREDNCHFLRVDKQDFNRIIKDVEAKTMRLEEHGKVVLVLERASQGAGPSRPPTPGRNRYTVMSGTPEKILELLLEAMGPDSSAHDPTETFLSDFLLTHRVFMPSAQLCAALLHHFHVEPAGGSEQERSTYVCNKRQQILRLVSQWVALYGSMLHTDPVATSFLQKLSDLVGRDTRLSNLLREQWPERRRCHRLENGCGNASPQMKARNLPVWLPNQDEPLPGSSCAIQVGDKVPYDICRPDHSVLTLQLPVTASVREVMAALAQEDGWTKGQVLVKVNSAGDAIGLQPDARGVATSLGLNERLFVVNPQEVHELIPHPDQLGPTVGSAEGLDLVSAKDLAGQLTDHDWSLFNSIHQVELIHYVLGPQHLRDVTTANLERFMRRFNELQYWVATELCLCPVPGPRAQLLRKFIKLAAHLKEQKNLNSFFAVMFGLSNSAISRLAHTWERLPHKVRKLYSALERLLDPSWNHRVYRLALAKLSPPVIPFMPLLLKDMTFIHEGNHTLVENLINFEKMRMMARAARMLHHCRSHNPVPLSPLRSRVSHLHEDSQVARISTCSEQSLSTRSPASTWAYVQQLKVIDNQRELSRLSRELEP
# Sequence of Cytochrome P450 1A2 (Homo sapiens) (P05177 whole entry, looked up): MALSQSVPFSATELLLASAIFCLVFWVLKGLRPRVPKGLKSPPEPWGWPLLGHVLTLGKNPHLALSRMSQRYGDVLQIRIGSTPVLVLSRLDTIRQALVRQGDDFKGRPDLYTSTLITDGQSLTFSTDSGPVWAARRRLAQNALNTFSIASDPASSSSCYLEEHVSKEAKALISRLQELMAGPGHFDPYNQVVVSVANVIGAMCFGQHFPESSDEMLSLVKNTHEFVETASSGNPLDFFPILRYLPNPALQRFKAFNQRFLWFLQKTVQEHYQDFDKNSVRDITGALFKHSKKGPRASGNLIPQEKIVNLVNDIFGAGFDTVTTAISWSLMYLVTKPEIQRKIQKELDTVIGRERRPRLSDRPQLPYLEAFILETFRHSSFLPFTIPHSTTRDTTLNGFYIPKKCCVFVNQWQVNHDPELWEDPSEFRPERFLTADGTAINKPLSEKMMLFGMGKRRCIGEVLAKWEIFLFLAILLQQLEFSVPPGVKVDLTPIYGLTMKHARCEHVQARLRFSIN
# Sequence of Lysosomal acid glucosylceramidase (Homo sapiens) (P04062 whole entry, looked up): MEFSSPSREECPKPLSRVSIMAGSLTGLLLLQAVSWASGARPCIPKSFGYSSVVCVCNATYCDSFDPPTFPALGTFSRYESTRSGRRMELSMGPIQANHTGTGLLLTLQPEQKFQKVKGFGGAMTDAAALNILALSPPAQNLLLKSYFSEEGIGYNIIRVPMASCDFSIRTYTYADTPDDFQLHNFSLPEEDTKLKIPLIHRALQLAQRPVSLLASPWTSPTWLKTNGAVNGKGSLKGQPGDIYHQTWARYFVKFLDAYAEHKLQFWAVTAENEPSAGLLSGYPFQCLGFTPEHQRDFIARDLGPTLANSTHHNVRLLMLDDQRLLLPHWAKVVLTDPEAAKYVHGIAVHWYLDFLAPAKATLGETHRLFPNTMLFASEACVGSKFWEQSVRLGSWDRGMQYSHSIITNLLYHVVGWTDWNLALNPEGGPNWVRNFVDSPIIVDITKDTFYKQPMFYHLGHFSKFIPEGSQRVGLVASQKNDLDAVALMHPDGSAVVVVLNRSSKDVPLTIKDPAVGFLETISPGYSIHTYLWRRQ
# Sequence of Glucocorticoid receptor (Homo sapiens) (P04150 whole entry, looked up, the tested form may be a part): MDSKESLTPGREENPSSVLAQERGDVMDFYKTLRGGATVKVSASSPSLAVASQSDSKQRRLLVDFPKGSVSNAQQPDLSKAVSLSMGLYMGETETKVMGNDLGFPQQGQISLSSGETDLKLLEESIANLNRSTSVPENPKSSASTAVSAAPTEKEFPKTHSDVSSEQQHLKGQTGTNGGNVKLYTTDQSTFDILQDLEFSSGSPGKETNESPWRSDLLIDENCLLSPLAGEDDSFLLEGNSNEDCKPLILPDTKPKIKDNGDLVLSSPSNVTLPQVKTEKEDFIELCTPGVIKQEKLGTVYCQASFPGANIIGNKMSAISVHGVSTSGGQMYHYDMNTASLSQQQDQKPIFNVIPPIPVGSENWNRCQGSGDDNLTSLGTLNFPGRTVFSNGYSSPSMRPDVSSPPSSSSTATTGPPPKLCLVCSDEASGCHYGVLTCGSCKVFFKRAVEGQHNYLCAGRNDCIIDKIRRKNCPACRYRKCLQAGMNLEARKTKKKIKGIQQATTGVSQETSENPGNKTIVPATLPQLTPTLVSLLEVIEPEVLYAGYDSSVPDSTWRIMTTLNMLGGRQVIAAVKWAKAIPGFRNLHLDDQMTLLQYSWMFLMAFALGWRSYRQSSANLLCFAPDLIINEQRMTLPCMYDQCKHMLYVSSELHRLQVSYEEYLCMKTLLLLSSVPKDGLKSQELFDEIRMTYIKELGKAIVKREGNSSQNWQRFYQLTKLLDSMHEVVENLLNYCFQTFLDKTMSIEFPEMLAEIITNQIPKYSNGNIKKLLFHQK
# Sequence of 3',5'-cyclic-AMP phosphodiesterase 4B (Homo sapiens) (Q07343 whole entry, looked up): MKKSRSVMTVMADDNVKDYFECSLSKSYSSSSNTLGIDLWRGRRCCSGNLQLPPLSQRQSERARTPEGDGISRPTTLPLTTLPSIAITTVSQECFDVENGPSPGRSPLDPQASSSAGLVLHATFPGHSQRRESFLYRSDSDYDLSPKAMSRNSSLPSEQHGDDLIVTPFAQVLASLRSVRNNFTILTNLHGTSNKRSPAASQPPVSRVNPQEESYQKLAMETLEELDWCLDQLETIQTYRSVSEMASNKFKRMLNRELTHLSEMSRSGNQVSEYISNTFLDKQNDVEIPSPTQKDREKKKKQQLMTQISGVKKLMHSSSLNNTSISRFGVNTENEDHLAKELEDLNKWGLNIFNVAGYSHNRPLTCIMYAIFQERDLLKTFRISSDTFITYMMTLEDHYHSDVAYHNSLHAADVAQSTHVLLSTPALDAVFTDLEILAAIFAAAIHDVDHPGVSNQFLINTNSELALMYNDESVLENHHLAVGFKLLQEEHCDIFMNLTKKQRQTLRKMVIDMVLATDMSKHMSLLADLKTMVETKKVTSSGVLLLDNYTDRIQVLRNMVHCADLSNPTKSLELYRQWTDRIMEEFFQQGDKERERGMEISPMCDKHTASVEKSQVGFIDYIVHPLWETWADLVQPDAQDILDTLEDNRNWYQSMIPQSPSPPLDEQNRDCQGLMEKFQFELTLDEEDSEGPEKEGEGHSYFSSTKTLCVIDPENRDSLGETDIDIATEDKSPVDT
# Sequence of Ubiquitin carboxyl-terminal hydrolase 1 (Homo sapiens) (O94782 whole entry, looked up): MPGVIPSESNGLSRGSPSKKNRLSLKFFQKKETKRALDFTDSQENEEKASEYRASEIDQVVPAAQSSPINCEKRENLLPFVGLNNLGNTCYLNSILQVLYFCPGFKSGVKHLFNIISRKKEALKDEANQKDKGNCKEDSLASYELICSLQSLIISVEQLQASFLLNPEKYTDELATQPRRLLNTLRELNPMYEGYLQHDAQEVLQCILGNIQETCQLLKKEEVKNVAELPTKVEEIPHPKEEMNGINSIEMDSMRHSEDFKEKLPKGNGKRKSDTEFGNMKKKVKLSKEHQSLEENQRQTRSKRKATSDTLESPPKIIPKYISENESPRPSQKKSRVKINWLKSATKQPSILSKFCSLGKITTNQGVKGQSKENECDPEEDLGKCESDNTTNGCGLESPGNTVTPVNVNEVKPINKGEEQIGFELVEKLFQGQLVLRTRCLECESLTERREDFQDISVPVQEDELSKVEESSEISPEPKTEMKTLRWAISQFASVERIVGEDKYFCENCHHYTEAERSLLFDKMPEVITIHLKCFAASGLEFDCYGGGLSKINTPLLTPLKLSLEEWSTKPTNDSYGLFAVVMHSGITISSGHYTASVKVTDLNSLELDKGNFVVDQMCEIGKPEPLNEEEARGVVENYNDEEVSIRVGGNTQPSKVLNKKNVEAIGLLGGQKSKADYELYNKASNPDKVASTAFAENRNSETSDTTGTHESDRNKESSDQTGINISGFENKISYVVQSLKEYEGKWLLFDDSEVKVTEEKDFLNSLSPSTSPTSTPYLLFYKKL
smiles,measurement,setting,value
O=CN1CCc2c([nH]c3ccccc23)C1c1cccc2cccnc12 (configuration not stated),Potency,[1],inactive
COc1ccc2cnoc(=O)c2c1OC,Potency,[1],inactive
COc1cccc(Nc2ncc3nc(-c4ccccc4)c(=O)n(C[C@H]4CCCO4)c3n2)c1,Potency,[2],> 11.4 µM (inactive)
same,"activity change, negative = inhibition",[3],-8.66% (inactive)
same,"activity, negative = inhibition",[4],4.51% (inactive)
same,Potency,[5],> 9.22 µM (inactive)
same,Potency,[6],> 46 µM (inactive)
same,outcome,[7],inactive
same,Potency,[8],inactive
same,Potency,[9],39.8 µM (active)
CC(=O)[C@@]1(O)[C@H](O)CC2C3CCC4CC(O)CC[C@]4(C)C3CC[C@@]21C (some centres not stated),Potency,[1],inactive
COc1cccc2c3c(c(C)nc12)CC(CO)O3 (configuration not stated),Potency,[1],inactive
CC1=C(C(N)=O)N2C(=O)[C@@H](NC(=O)Cc3ccccc3)C2SC1 (some centres not stated),Potency,[1],inactive
C[C@@H]1CCC2C(C)(C)C3CC21CC[C@@]3(C)O (some centres not stated),Potency,[1],inactive
C[C@@]12CC(=O)C3=C(CCCC3=O)N1CCc1ccccc12,Potency,[1],inactive
CCOC(=O)c1ncc2[nH]c3cccc(OC(C)C)c3c2c1C,Potency,[1],inactive
C[C@@H](C1[C@@H](O)CC2C3C=CC4C[C@@H](O)CC[C@]4(C)[C@H]3CC[C@@]21C)[C@@H]1CCCCN1 (some centres not stated),Potency,[1],inactive
COc1cc2c(cc1OC)C1N(CC2)C(=O)CCC12C(=O)CCCC2=O (configuration not stated),Potency,[1],inactive
Cc1cc(O)c2c(c1O)C(=O)C(O)=C(O)C2=O,Potency,[1],inactive
C=C[C@]1(C)Cc2occ(C)c2C[C@H]1C(=C)C(=O)O,Potency,[1],inactive
CC1CCC2=C1C[C@H](C(C)(C)O)CC[C@@H]2C (some centres not stated),Potency,[1],inactive
Cc1nc2cnc(N3CCN(C)CC3)nc2n(C)c1=O,Potency,[2],> 11.4 µM (inactive)
same,"activity change, negative = inhibition",[10],2.98% (inactive)
same,Potency,[11],12.6 µM (active)
same,"activity change, negative = inhibition",[3],8.62% (inactive)
same,"activity, negative = inhibition",[4],-15% (inactive)
same,Potency,[5],> 9.22 µM (inactive)
same,Potency,[6],> 46 µM (inactive)
same,outcome,[7],inactive
same,Potency,[8],inactive
same,"activity change, negative = inhibition",[12],3.28% (inactive)
same,max response,[12]; [23],5.81%
same,max response,[12]; [24],7.23%
same,Potency,[13],inactive
same,Potency,[14],inactive
same,Potency,[15],inactive
same,Potency,[16],inactive
same,Potency,[1],inactive
Cc1cccc(CNc2nc(-c3ccc4c(c3)OCO4)nc3ccccc23)c1,Potency,[2],> 11.4 µM (inactive)
same,"activity change, negative = inhibition",[10],-27.3% (inactive)
same,Potency,[11],0.631 µM (active)
same,"activity, negative = inhibition",[4],-19.3% (inactive)
same,Potency,[5],> 46 µM (inactive)
same,Potency,[6],> 46 µM (inactive)
same,outcome,[7],inactive
same,Potency,[17],0.398 µM (active)
same,Potency,[18],inactive
same,activation,[19],6.93% (inactive)
same,"activity change, negative = inhibition",[12],-7.8% (inactive)
same,max response,[12]; [23],-19.2%
same,max response,[12]; [24],-24.8%
same,Potency,[13],inactive
same,Potency,[14],inactive
same,Potency,[15],inactive
same,Potency,[16],inactive
same,Potency,[1],inactive
same,Potency,[20],inactive
same,outcome,[21],inactive
same,outcome,[22],inactive
COc1ccc(-c2nc3cnc(N4CCNCC4)nc3n(Cc3cccs3)c2=O)cc1,Potency,[11],3.98 µM (active)
same,"activity change, negative = inhibition",[3],182% [activator] (active)
same,Potency,[5],> 46 µM (inactive)
same,Potency,[6],> 46 µM (inactive)
same,outcome,[7],inactive
same,Potency,[8],inactive
same,"activity change, negative = inhibition",[12],1.49% (inactive)
same,max response,[12]; [23],7.67%
same,max response,[12]; [24],6.52%
same,Potency,[13],inactive
same,Potency,[14],inactive
same,Potency,[1],inactive
same,outcome,[21],inactive
